From PubChem BioAssay (EPA / NIEHS)
Records with an inconclusive call do not appear. Activity calls are given as the source filed them. How the source made its calls, unless noted: active means hit-call score of the fitted dose curve at least 0.9, where 1 is the maximum; inactive means score below 0.9.

Key:
[1] = biological target: Hepatocyte nuclear factor 4-alpha (Homo sapiens) (UniProt P41235); experiment: ATG_HNF4a_TRANS: Attagene TRANS-FACTORIAL HepG2 Assay for human Hepatocyte Nuclear Factor 4 alpha (HNF4a) (AID 2282982; active means hit-call score of the fitted dose curve at least 0.9, where 1 is the maximum); details: HepG2 HNF4a transactivation reporter, mRNA readout
Sequence of Hepatocyte nuclear factor 4-alpha (Homo sapiens) (P41235 whole entry, looked up, the tested form may be a part): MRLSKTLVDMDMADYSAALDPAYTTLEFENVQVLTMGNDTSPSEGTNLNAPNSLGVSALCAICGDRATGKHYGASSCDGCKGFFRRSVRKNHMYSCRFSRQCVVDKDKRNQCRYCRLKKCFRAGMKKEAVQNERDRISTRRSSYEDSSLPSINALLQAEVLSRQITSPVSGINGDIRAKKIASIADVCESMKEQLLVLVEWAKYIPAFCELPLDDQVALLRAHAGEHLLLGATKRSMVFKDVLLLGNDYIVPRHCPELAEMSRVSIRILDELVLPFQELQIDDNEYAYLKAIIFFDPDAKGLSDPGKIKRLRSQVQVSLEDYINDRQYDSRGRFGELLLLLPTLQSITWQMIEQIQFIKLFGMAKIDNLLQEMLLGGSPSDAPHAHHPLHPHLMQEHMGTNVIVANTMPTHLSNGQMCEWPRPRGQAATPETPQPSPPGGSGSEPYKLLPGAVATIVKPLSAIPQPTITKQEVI
Summary of the method: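 Activity of an exogenous HNF4a–Gal4 fusion scored as induced GAL4-UAS reporter transcripts after 24 h chemical exposure of transfected human HepG2 cells. Read-out via RT-PCR with 6-FAM labelling and capillary electrophoresis; rise over DMSO baseline.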

[2] = biological target: Nuclear receptor subfamily 4 group A member 2 (Homo sapiens) (UniProt P43354); experiment: ATG_NURR1_TRANS: Attagene TRANS-FACTORIAL HepG2 Assay for human Nuclear Receptor Related Protein 1 (NURR1) (AID 2282985; active means hit-call score of the fitted dose curve at least 0.9, where 1 is the maximum); details: HepG2 Attagene TRANS reporter, mRNA readout
Sequence of Nuclear receptor subfamily 4 group A member 2 (Homo sapiens) (P43354 whole entry, looked up, the tested form may be a part): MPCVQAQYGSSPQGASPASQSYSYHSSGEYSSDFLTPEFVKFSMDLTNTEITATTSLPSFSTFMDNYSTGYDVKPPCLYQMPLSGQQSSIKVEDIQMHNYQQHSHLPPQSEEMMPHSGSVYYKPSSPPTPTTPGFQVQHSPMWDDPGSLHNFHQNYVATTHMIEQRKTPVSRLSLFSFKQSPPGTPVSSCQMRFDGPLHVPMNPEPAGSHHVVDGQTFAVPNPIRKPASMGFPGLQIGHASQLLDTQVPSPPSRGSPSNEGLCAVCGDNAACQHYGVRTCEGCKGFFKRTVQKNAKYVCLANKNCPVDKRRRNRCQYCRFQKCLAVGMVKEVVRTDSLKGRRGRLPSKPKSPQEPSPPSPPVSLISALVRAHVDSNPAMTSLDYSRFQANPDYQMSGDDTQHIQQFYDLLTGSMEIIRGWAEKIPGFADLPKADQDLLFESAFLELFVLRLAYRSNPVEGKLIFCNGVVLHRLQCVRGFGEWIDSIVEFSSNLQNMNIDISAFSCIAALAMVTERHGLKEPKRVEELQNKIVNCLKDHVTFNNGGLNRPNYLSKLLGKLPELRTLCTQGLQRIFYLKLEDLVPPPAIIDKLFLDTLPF
Summary of the method: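 Reporter transcript induction, measured by RT-PCR with fluorescent labelling, HpaI digestion and capillary electrophoresis, after 24 hr dosing of human HepG2 cells transiently expressing an exogenous NR-Gal4 fusion with GAL4-UAS-driven reporters; DMSO as baseline.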

[3] = biological target: Transcriptional activator Myb (Homo sapiens) (UniProt P10242); experiment: ATG_Myb_CIS: Attagene CIS-FACTORIAL HepG2 Assay for human Myeloblastosis (Myb) Proto-Oncogene Transcription Factor (AID 2282986); details: HepG2 Attagene CIS-FACTORIAL Myb reporter transcription; actives raise or lower the signal
Sequence of Transcriptional activator Myb (Homo sapiens) (P10242 whole entry, looked up): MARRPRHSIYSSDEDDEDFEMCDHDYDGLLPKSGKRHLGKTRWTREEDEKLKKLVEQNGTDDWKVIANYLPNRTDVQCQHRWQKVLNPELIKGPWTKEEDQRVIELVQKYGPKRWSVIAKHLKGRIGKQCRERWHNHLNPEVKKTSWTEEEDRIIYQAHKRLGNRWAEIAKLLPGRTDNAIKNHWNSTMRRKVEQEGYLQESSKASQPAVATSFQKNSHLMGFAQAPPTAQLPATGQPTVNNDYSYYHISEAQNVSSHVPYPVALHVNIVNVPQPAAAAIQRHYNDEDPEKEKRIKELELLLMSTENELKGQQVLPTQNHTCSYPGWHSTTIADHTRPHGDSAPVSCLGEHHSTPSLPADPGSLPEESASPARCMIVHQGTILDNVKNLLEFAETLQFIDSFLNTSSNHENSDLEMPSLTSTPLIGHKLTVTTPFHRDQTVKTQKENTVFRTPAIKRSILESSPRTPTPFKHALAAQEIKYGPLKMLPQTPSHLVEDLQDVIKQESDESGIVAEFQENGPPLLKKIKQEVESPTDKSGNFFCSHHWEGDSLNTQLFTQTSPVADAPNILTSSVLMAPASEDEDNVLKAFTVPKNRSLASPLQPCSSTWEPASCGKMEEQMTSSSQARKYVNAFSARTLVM
Summary of the method: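 Reporter mRNA is quantified by RT-PCR and capillary electrophoresis 24 h after dosing HepG2 cells transfected with cis-regulated reporter units, which track endogenous transcription factor activity. Gain and loss of signal are fitted versus DMSO baseline.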

[4] = biological target: Nuclear respiratory factor 1 (Homo sapiens) (UniProt Q16656); experiment: ATG_NRF1_CIS: Attagene CIS-FACTORIAL HepG2 Assay for human Nuclear Respiratory Factor 1 (NRF1) Orphan Gene (AID 2282987); details: HepG2 NRF1 cis-element reporter, Attagene multiplex; actives raise or lower the signal
Sequence of Nuclear respiratory factor 1 (Homo sapiens) (Q16656 whole entry, looked up): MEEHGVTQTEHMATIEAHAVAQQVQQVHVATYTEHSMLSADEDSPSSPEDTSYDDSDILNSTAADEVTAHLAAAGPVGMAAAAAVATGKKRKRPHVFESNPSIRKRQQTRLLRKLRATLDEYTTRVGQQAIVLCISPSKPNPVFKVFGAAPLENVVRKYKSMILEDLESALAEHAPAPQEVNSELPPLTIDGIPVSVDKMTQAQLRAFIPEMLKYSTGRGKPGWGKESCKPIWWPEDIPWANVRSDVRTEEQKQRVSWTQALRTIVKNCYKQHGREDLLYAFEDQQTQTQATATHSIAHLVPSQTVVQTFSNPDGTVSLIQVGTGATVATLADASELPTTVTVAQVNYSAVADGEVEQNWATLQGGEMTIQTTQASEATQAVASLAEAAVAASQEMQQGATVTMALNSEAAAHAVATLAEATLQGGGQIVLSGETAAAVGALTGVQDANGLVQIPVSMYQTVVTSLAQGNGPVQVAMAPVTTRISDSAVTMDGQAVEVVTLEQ
Summary of the method: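 Endogenous NRF1-driven reporter transcription in transfected HepG2 cells after 24 h treatment. Readout: RT-PCR products, 6-FAM labelled and resolved by capillary electrophoresis; changes fitted both directions relative to DMSO.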

[5] = ATG_NFI_CIS: Attagene CIS-FACTORIAL HepG2 Assay for human Nuclear Factor I (NFI) (AID 2282989); details: HepG2 cis-regulatory reporter, NFI response element transcription; actives raise or lower the signal
Summary of the method: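 After transient transfection of HepG2 with cis-promoter reporter constructs and 24 h dosing, RNA is reverse-transcribed, amplified, 6-FAM end-labelled and HpaI-digested before capillary analysis. Bidirectional curve fitting against DMSO.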

[6] = biological target: Myc proto-oncogene protein (Homo sapiens) (UniProt P01106); experiment: ATG_Myc_CIS: Attagene CIS-FACTORIAL HepG2 Assay for human Myelocytomatosis (Myc) Proto-Oncogene Transcription Factor (AID 2282990); details: HepG2, Attagene cis-reporter transcription factor activity; actives raise or lower the signal
Sequence of Myc proto-oncogene protein (Homo sapiens) (P01106 whole entry, looked up): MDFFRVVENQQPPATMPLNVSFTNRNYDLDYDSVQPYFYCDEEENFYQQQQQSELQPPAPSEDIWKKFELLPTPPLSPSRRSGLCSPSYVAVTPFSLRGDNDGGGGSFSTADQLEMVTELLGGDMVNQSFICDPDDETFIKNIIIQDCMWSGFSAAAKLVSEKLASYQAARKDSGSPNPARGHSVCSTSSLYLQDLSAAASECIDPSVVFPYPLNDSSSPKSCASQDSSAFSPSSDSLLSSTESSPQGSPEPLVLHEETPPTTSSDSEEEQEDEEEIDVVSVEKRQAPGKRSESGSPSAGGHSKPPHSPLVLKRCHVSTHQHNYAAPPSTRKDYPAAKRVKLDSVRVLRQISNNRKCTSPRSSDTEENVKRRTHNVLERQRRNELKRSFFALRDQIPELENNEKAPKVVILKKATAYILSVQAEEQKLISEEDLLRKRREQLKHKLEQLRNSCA
Summary of the method: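 HepG2, transient MRTU transfection (cis promoters, endogenous TFs); 24 h dosing; TriZol RNA → oligo(dT) RT → PCR → 6-FAM primer extension → HpaI cut → CE. Bidirectional fit vs DMSO.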

[7] = ATG_NRF2_ARE_CIS: Attagene CIS-FACTORIAL HepG2 Assay for human Nuclear Factor Erythroid 2 Related Factor 2 (NFR2) response to Antioxidant Response Elements (ARE) (AID 2282992); details: HepG2 Attagene ARE/NRF2 reporter, transcription factor activity; actives raise or lower the signal
Summary of the method: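 Using transiently transfected HepG2 cells exposed for 24 h, reporter mRNA levels were determined by RT-PCR with fluorescent primer extension and capillary electrophoresis, analysed for gain or loss of signal against DMSO.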

[8] = ATG_Oct_MLP_CIS: Attagene CIS-FACTORIAL HepG2 Assay for human Octamer-Binding Transcription Factor (Oct) (AID 2282993); details: HepG2 Attagene cis-factorial Oct reporter, mRNA; actives raise or lower the signal
Summary of the method: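 Cells of the HepG2 line express promoter-controlled reporter sequences whose mRNA levels, after 24 h treatment, are measured by RT-PCR and capillary electrophoresis. Increases and decreases are scored relative to DMSO.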

[9] = biological target: Cellular tumor antigen p53 (Homo sapiens) (UniProt P04637); experiment: ATG_p53_CIS: Attagene CIS-FACTORIAL HepG2 Assay for human p53 Transcription Factor (AID 2282994); details: HepG2 p53 cis-element reporter, Attagene mRNA; actives raise or lower the signal
Sequence of Cellular tumor antigen p53 (Homo sapiens) (P04637 whole entry, looked up, the tested form may be a part): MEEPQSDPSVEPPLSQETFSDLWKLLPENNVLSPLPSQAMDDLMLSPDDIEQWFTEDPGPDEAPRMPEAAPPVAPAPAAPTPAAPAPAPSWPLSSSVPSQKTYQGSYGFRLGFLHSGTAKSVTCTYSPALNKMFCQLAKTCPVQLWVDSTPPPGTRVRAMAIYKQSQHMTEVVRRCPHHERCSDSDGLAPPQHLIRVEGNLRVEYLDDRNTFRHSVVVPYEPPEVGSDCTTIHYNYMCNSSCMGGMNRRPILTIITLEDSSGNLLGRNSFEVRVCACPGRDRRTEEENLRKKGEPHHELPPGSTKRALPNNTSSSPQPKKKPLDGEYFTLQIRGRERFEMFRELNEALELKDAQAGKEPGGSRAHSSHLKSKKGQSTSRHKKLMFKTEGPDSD
Summary of the method: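 In HepG2 cells, reporter transcription units under cis-regulatory promoters were transiently introduced. Following 24 h treatment, RNA was processed to labelled, digested cDNA fragments read by capillary electrophoresis; fitting was bidirectional versus DMSO.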

[10] = ATG_M_06_TRANS: Attagene TRANS-FACTORIAL HepG2 Assay for M06 Transcription Factor (Internal Marker) (AID 2282983; active means hit-call score of the fitted dose curve at least 0.9, where 1 is the maximum); details: HepG2 Attagene TRANS M06 internal marker reporter
Summary of the method: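 In this multiplexed HepG2 system, compounds are incubated 24 h with cells carrying GAL4-UAS reporter units. Reporter RNA is amplified and resolved by capillary electrophoresis, and induction is scored against DMSO.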

[11] = ATG_NF_kB_CIS: Attagene CIS-FACTORIAL HepG2 Assay for human Nuclear Factor Kappa B (NF-kB) (AID 2282991); details: HepG2 Attagene cis-factorial NF-kB reporter mRNA; actives raise or lower the signal
Summary of the method: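 Readout is reporter transcript level, gain or loss versus DMSO, measured 24 h post-dose via RT-PCR, fluorescent labelling and capillary electrophoresis. Human HepG2 liver cells carried transiently transfected CIS reporter constructs reflecting endogenous factors.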

[12] = BSK_3C_TissueFactor: BioMAP Diversity Plus: 3C Assay for Tissue Factor Biomarker Activity (AID 2282997); details: BioMAP 3C HUVEC, tissue factor biomarker readout; actives raise or lower the signal
Summary of the method: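 Readout: Tissue Factor ELISA. Cells: human primary umbilical vein endothelium. Time: 24 h after dosing. Analysis: bidirectional fit, DMSO baseline.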

[13] = BSK_3C_uPAR: BioMAP Diversity Plus: 3C Assay for Urokinase-type plasminogen activator receptor (uPAR) Biomarker Activity (AID 2282998); details: BioMAP 3C HUVEC, uPAR biomarker ELISA; actives raise or lower the signal
Summary of the method: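 Endothelial primary cells of human umbilical vein origin received test chemical; 24 h later uPAR was assayed by ELISA. Fitting was bidirectional, DMSO as negative control.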

[14] = BSK_3C_VCAM1: BioMAP Diversity Plus: 3C Assay for Vascular cell adhesion molecule 1 (VCAM1) Biomarker Activity (AID 2282999); details: BioMAP 3C HUVEC, VCAM1 ELISA, cytokine-stimulated; actives raise or lower the signal
Summary of the method: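 Activity fitted in both directions relative to DMSO, with ELISA measurement of the surface marker on primary HUVEC (3C) at 24 h post-treatment; parallel SRB staining (0.1% SRB, TCA-fixed, 560 nm) flagged overt cytotoxicity.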

[15] = BSK_4H_Eotaxin3: BioMAP Diversity Plus: 4H Assay for Eotaxin 3 Biomarker Activity (AID 2283000); details: primary human endothelial cells (HUVEC); actives raise or lower the signal;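 further: CCL26 protein level quantified by ELISA in parallel with SRB cytotoxicity check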
Summary of the method: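 HUVEC, 24 h post-dose, ELISA for Eotaxin-3/CCL26. Gain or loss of signal fitted bidirectionally vs DMSO baseline.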

[16] = biological target: Glucocorticoid receptor (Homo sapiens) (UniProt P04150); experiment: ATG_GR_TRANS: Attagene TRANS-FACTORIAL HepG2 Assay for human Glucocorticoid Receptor (GR) (AID 2282978; active means hit-call score of the fitted dose curve at least 0.9, where 1 is the maximum;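 further: activators score as hits since higher reporter transcript over DMSO is fitted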); details: HepG2 Attagene TRANS GR reporter, mRNA transcription
Sequence of Glucocorticoid receptor (Homo sapiens) (P04150 whole entry, looked up, the tested form may be a part): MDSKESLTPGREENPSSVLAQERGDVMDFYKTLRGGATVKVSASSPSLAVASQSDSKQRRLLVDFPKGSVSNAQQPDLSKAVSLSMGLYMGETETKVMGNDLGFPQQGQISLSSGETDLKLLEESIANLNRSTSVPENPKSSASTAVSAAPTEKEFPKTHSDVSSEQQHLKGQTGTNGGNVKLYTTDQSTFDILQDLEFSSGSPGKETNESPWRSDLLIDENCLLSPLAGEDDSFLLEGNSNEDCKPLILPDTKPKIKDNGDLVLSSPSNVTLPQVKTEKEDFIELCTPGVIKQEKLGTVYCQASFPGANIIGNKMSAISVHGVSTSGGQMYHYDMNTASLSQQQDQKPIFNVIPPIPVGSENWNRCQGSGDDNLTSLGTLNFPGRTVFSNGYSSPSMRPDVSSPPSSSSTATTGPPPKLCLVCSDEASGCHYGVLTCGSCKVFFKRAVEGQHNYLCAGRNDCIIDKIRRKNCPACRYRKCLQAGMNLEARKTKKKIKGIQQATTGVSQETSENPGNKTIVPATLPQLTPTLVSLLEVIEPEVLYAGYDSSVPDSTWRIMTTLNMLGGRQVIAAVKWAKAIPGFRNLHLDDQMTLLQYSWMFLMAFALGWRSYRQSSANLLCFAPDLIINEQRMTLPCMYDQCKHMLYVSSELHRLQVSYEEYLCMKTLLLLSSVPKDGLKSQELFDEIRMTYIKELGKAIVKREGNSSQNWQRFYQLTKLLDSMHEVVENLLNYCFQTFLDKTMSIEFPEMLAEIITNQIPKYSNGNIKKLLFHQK
Summary of the method: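 Readout is reporter transcript from a chimeric GR-Gal4 acting on GAL4-UAS in transfected human HepG2 liver cells after 24 h exposure, quantified by RT-PCR and capillary electrophoresis. Activation fitted upward against DMSO.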

[17] = ATG_M_32_TRANS: Attagene TRANS-FACTORIAL HepG2 Assay for M32 Transcription Factor (Internal Marker) (AID 2282984; active means hit-call score of the fitted dose curve at least 0.9, where 1 is the maximum;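 further: transcript level of a background control reporter unit measured by RT-PCR and capillary electrophoresis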); details: HepG2 Attagene TRANS M32 internal marker reporter
Summary of the method: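 Internal background reporter in transfected HepG2: after 24 h chemical exposure, RNA reverse-transcribed, reporter cDNA amplified, fluorescently labelled and HpaI-cut, then sized by capillary electrophoresis. Gain of signal fitted against DMSO control.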

[18] = biological target: Oxysterols receptor LXR-alpha (Homo sapiens) (UniProt Q13133); experiment: ATG_LXRa_TRANS: Attagene TRANS-FACTORIAL HepG2 Assay for human Liver X Receptor alpha (LXRa) (AID 2282980; active means hit-call score of the fitted dose curve at least 0.9, where 1 is the maximum); details: HepG2 Attagene TRANS reporter, LXRa transactivation
Sequence of Oxysterols receptor LXR-alpha (Homo sapiens) (Q13133 whole entry, looked up, the tested form may be a part): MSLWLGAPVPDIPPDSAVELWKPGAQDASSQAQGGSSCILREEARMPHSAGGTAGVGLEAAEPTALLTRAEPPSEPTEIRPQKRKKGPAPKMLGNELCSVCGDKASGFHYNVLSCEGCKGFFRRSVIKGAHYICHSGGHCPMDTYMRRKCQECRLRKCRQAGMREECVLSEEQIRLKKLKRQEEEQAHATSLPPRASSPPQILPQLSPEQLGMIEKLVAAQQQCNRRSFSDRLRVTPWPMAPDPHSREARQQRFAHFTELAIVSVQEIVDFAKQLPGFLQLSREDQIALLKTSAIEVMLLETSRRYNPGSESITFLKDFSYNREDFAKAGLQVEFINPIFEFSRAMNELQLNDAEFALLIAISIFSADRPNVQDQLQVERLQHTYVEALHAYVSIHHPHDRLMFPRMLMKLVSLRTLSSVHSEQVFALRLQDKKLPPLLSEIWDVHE
Summary of the method: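 HepG2 cells were transiently transfected with multiplexed reporter units driven by chimeric LXRa–GAL4 fusion proteins, then dosed for 24 h. Reporter mRNA was quantified by RT-PCR, fluorescent labelling and capillary electrophoresis; gain of signal fitted against DMSO baseline.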

[19] = biological target: Oxysterols receptor LXR-beta (Homo sapiens) (UniProt P55055); experiment: ATG_LXRb_TRANS: Attagene TRANS-FACTORIAL HepG2 Assay for human Liver X Receptor beta (LXRb) (AID 2282981; active means hit-call score of the fitted dose curve at least 0.9, where 1 is the maximum); details: HepG2 Attagene TRANS GAL4-LXRb reporter, mRNA
Sequence of Oxysterols receptor LXR-beta (Homo sapiens) (P55055 whole entry, looked up, the tested form may be a part): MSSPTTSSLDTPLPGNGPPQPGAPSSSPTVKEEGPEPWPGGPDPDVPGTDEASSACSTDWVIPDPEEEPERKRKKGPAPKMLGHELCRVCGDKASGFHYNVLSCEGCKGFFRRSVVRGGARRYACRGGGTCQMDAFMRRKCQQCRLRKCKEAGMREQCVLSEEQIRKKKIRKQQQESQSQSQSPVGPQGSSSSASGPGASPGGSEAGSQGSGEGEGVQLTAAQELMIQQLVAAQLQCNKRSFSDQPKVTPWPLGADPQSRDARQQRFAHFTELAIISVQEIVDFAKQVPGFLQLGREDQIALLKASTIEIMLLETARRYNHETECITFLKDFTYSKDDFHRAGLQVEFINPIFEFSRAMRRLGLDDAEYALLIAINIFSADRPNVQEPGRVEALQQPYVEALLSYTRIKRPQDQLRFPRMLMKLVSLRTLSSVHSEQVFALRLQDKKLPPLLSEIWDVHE
Summary of the method: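 After 24 h chemical treatment of transfected HepG2 cells carrying exogenous NR-Gal4 chimeras, reporter mRNA was quantified by fluorescent RT-PCR and capillary electrophoresis; activity taken as increase over DMSO controls.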

Measured: outcome

CCCCOCC1CO1 (centres undefined)
inactive: [1] | [2] | [3] | [4] | [5] | [6] | [7] | [8] | [9]

COCCOCCO
not listed: [2] | [9] | [16] | [17] | [18] | [19]
inactive: all other assays above

CN(C)C(=O)Cl
not listed: [1] | [2] | [9] | [12] | [18] | [19]
inactive: all other assays above

CNC(=O)Oc1ccc(N(C)C)c(C)c1
not listed: [2] | [10] | [12] | [13] | [14] | [15] | [16]
inactive: all other assays above

CC(Cc1ccc(OCC(=O)O)cc1)NCC(O)c1csc(C(F)(F)F)n1 (centres undefined)
not listed: [1] | [10] | [11] | [15] | [16] | [17] | [18]
inactive: all other assays above
